Experimental data taken from PubChem BioAssay AID504834 (National Center for Advancing Translational Sciences (NCATS), 2011).
The campaign covered roughly 320,000 compounds. About 22,000 (6.9%) were called active. Where a call stands in place of a potency, no number is given. Roughly 27% stayed inconclusive and do not appear here. Calls follow the shape of the dose curve; as a rule, active = well fitted inhibition curve with a large enough effect; inconclusive = small, poorly fitted or top-dose-only effect, or another doubt; inactive = no such curve, though single readings can be large or run the other way. This excerpt belongs to a sample that is enriched for actives.

Assay: Primary qHTS for delayed death inhibitors of the malarial parasite plastid, 96 hour incubation
Settings: P. falciparum luciferase reporter growth; series mostly up to 28.7 µM
Summary of the method: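 Luminescence readout: decreased luciferase signal marks inhibited growth of reporter-expressing P. falciparum in infected red cells (2% hematocrit, 0.05% parasitemia final), exposed to compound two generations (96 h, 37 C, 5% CO2).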
Potency is read from the fitted curve at half-maximal effect.

SMILES | Potency | activity change, negative = inhibition
CCOc1ccccc1C1CC(c2cccc(NS(C)(=O)=O)c2)=NN1C(=O)c1ccccc1 (stereo not given) | 13.1 µM (active) | 
CCCCn1c(N)c(N(CCOC)C(=O)COc2c(C)cccc2C)c(=O)[nH]c1=O | inactive | 
CCc1ccc(CN(C)C(=O)CCc2nnc(-c3ccc(-c4ccccc4)cc3)o2)nc1 | 11.7 µM (active) | 
Cc1ccc(-n2c(SCC(=O)N3CCC(C(=O)O)CC3)nc3ccccc3c2=O)cc1C | inactive | 
O=C(Nc1ncccc1O)c1ccc(C(=O)c2ccccc2)cc1 | 0.928 µM (active) | 
CN(C)CCN(C(=O)C1=COCCO1)c1nc2ccc(Cl)cc2s1 | inactive | 
CCOC(=O)c1cc2c(nc1NC(=S)Nc1ccccc1)CC(C)(CC)OC2 (stereo not given) | 13.1 µM (active) | 
O=C(Cc1cccs1)Nc1ccc([N+](=O)[O-])cc1 | inactive | 
c1ccc(-n2ncc3c(N4CCCC4)ncnc32)cc1 | inactive | 
O=C(NCC(=O)N1CCCCCCC1)c1ccccc1Cl | inactive | 
CCOC(=O)N1CCN(Cc2nc3cc(NC(=O)CC)ccc3n2CC)CC1 | inactive | 
CC1Cc2ccccc2N1C(=O)CSc1nnc(-c2ccc(S(=O)(=O)N3CCCC3)cc2)n1C (stereo not given) | inactive | 
Cc1cc(N2CCN(Cc3ccc4c(c3)OCO4)CC2)n2ncnc2n1 | inactive | 
Cc1cccc(C)c1NC(=O)COC(=O)c1ccccc1O | inactive | 
CCCNC(=O)c1ccc(N2CCC3(CC2)CC(c2cccc(Br)c2)=NO3)c(NC(=O)c2ccco2)c1 | 0.37 µM (active) | 
O=C(CCN1C(=O)[C@@H]2Cc3ccccc3CN2C1=O)NCc1ccccc1 | inactive | 
CCOc1cc(C(=S)N2CCOCC2)ccc1O | 13.1 µM (active) | 
Cc1ccc(N2C(=O)CC(N3CCSCC3)C2=O)c(C)c1 (stereo not given) | inactive | 
COc1ccc(N2CCN(C(=O)Cn3cnc4sc(C)c(S(=O)(=O)N5CCOCC5)c4c3=O)CC2)cc1 | inactive | 
COc1cccc(NC(=O)c2ccccc2N(Cc2ccccc2)S(C)(=O)=O)c1 | inactive | 
Cc1c(CCC(=O)O)c(=O)oc2c(C)c(OCc3ccccc3Cl)ccc12 | inactive | 
O=S(=O)(NC1CCCC1)c1ccc(-n2cnnn2)cc1 | inactive | 
CC(C)c1ccc(/C=C2\NC(=O)NC2=O)cc1 | inactive | 
C=CCOc1ccc(/C=C/C(=O)OC(C)C(=O)Nc2ccc(NC(C)=O)cc2)cc1 (stereo not given) | inactive | 
Cc1c(-c2nn(C)c(=O)c3ccccc23)oc2ccc(F)cc2c1=O | 4.15 µM (active) | 
COc1cccc2[nH]c(C(=O)NCCc3ccccc3)cc12 | inactive | 
COC(=O)C1=C(Nc2ccc(C)cc2)C=C(C)C(C(=O)OC)C1c1ccc(F)cc1 (stereo not given) | 11.7 µM (active) | 

SMILES | Potency | activity change, negative = inhibition
CC(=O)c1cccc(CN2CCC(CO)(Cc3ccccc3)CC2)c1 | inactive | 
CCc1ccc(Nc2n[n+](-c3ccccc3)c(-c3cccc(Cl)c3Cl)s2)cc1 | 3.7 µM (active) | 
Cn1c(SCC(=O)OC2CCCCC2)nnc1-c1ccc(S(=O)(=O)N2CCCC2)cc1 | 2.33 µM (active) | 
C[C@@H]1O[C@@H](OC[C@H]2O[C@@H](Oc3c(-c4ccc(O)cc4)oc4cc(O)cc(O)c4c3=O)[C@H](O)[C@@H](O)[C@@H]2O)[C@H](O)[C@H](O)[C@H]1O | inactive | 
CC1CN(C(=O)CCC(=O)NCCCN2CCC(Cc3ccccc3)CC2)c2cc(Cl)ccc2O1 (stereo not given) | inactive | 
Cc1ccc(-c2nnc(C)c(N3CC(C)OC(C)C3)n2)cc1 (stereo not given) | inactive | 
O=C(NNC(=O)c1cc(-c2ccccc2Cl)nc2ccccc12)c1csc(N2CCOCC2)n1 | inactive | 
CC(=O)Nc1c2c(nn1-c1ccc(C)cc1C)CS(=O)C2 (stereo not given) | inactive | 
O=C(NCc1ccccc1)C(c1ccco1)N(C(=O)c1csnn1)c1ccccc1F (stereo not given) | inactive | 
c1ccc(-c2cnc(CN3CCN(c4ccccc4)CC3)o2)cc1 | inactive | 
CCc1ccc(NC(=O)NC(C)c2ccc3c(c2)OCO3)cc1 (stereo not given) | inactive | 
N#Cc1cccc(CSc2ncnc(N)n2)c1 | inactive | 
COc1ccc(NS(=O)(=O)c2ccc(NC(C)=O)cc2)cc1OC | inactive | 
O=C(O)c1ccccc1C(=O)NC1=NN(c2ccccc2)CC1 | inactive | 
CC(OC(=O)C1CC(=O)N(Cc2ccccc2)C1)C(=O)Nc1ccccc1[N+](=O)[O-] (stereo not given) | inactive | 
CCOCc1nnc(NC(=O)CCS(=O)(=O)Cc2ccccc2)s1 | inactive | 
Cc1ccc(S(=O)(=O)NC(=O)c2cccc(C)c2)cc1 | inactive | 
CCC(=O)N1c2ccc(S(=O)(=O)NCc3ccco3)cc2CC1C (stereo not given) | inactive | 
CC1CCN(CC(=O)c2c[nH]c3ccccc23)CC1 | inactive | 
CCC1CCCCN1C(=O)CSc1nc2c(c(=O)n(C)c(=O)n2C)n1C (stereo not given) | inactive | 
CCc1cc(C(=O)Nc2nnc(C3CC3)s2)sc1C | inactive | 
CC(=O)N1CCN(CC(C)(C)NS(=O)(=O)c2ccc(C)cc2)CC1 | inactive | 
Cc1cccc(NC(=O)CN2CCN(C(=O)C3CCN(C(=O)/C=C/c4ccccc4)CC3)CC2)c1C | inactive | 
O=C(OCC(=O)N1CCc2ccccc21)C1CCCN1S(=O)(=O)c1ccc(Cl)cc1 (stereo not given) | inactive | 
Cc1cccc(C)c1NC(=O)CN(C)C(=O)CCC(=O)c1ccccc1 | inactive | 
COc1ccc(C(=O)NC2CC(C)(C)Cc3c2cnn3-c2ccccc2C)o1 (stereo not given) | inactive | 
CC1(C)CC(=O)C(CC(=O)N2CCC(Cc3ccccc3)CC2)C(=O)C1 | inactive | 

SMILES | Potency | activity change, negative = inhibition
O=C(O)Cc1csc(-c2cccc(Oc3ccccc3)c2)n1 | inactive | 
CCOC(=O)c1c(-c2ccc(C)cc2C)csc1NC(=O)CSc1nnnn1C | inactive | 
CCC(C)C(N=C1NS(=O)(=O)c2ccccc21)C(=O)N1CCC(C)CC1 (stereo not given) | inactive | 
C=CCc1ccccc1OCC(O)CN1CCN(CCO)CC1 (stereo not given) | inactive | 
CSc1ncc(Cl)c(C(=O)Nc2cc(C)ccc2C)n1 | inactive | 
CCn1c(SCC(=O)Nc2cc(C)c(Cl)cc2OC)nnc1-c1ccco1 | inactive | 
O=C(NC1CCCC1)c1cc(-c2ccccc2)on1 | inactive | 
O=C(N=C1SC2CS(=O)(=O)CC2N1c1cc(Cl)ccc1Cl)C1CC1 (stereo not given) | inactive | 
COc1ccc(S(=O)(=O)NNC(=O)Nc2ccc(C)cc2)c(OC)c1 | inactive | 
N=c1c2c3c(sc2ncn1N)CCCCC3 | 3.7 µM (active) | 
CCOC(=O)C1CCN(c2ncnc3c2c(-c2ccccc2)cn3-c2ccc(C)cc2)CC1 | inactive | 
O=C(/C=C/c1ccccc1[N+](=O)[O-])OC1CCCCC1=O (stereo not given) | inactive | 
COc1ccc(C2/C=C\CN(CC(C)C)CC(=O)N2Cc2ccc(F)cc2)cc1 (stereo not given) | inactive | 
CC1(C)CC(=O)C2=C(C1)Nc1cc(C(=O)c3ccccc3)ccc1NC2c1ccccn1 (stereo not given) | inactive | 
Cc1n[nH]c(C)c1S(=O)(=O)N1CCCC(C(=O)Nc2ccc(Br)cc2)C1 (stereo not given) | inactive | 
Cc1ccc(C(=O)NC2CCN(C(=O)Nc3ccccc3Cl)CC2)cc1 | inactive | 
Cc1ccc(-c2cc(=O)c3ccc(Cl)cc3[nH]2)cc1 | inactive | 
Cc1cccc(C)c1NC(=O)CNC(=O)c1c(C)nn(-c2ccccc2)c1C | inactive | 
CCN1CCN(C(=O)N[C@@H](C(=O)N[C@@H]2C(=O)N3C(C(=O)O)=C(CSc4nnnn4C)CS[C@H]23)c2ccc(O)cc2)C(=O)C1=O | inactive | 
Brc1ccccc1C1N=C(c2ccccc2)NO1 (stereo not given) | inactive | 
CCC(=O)N(C)C(c1ccccc1Cl)c1nnnn1-c1c(C)cccc1C (stereo not given) | 9.28 µM (active) | 
O=C(COC(=O)c1ccccc1F)Nc1cc(S(=O)(=O)N2CCOCC2)ccc1N1CCCC1 | inactive | 
CCCc1cc(=O)oc2c(C)c(OCC(=O)NCc3ccccn3)ccc12 | inactive | 
CC(=O)OCc1cc2cc(C)ccc2[nH]c1=O | inactive | 
O=C(Nc1ccccc1)c1ccc(NC(=O)c2cccs2)cc1 | inactive | 
COc1cccc(/C=C/C(=O)OCC(=O)N2CCN(c3ccccc3)CC2)c1 | inactive | 
CCOC(=O)C1CCN(Cc2nnc(-c3cccc(Br)c3)o2)CC1 | inactive | 

SMILES | Potency | activity change, negative = inhibition
CCCN(CCC)S(=O)(=O)c1ccc(C(=O)NNC(=O)c2cc(OC)c(OC)c(OC)c2)cc1 | inactive | 
COc1ccc2[nH]c(=O)c(C3c4cc(OC)c(OC)cc4CCN3C(=O)c3ccco3)cc2c1 (stereo not given) | inactive | 
Nc1ccc(Nc2ccccc2)cc1 | 9.28 µM (active) | 
CN(C)CC(O)COc1ccc(C(C)(C)c2ccc(OCC(O)CN(C)C)cc2)cc1 (stereo not given) | inactive | 
COC(=O)C1=C(O)/C(=C/c2ccc(OCC(=O)Nc3ccccc3)cc2)N=C1C | inactive | 
CCOCCCNc1c(CC)c(C)c(C#N)c2nc3ccccc3n12 | inactive | 
Cc1cnc(C(=O)OCc2c(C)cc(C(C)(C)C)cc2C)cn1 | inactive | 
O=C1CC(c2cccc(F)c2)C2=C(CCCC2=O)N1 (stereo not given) | 9.28 µM (active) | 
CC1(C(=O)O)CCC(C(=O)Nc2ccc(Cl)c(Cl)c2)C1(C)C (stereo not given) | 10.4 µM (active) | 
Oc1cc2c(cc1CN1CCN(c3ccccc3)CC1)OCO2 | inactive | 
CN(CC1CCCN(CCc2cccc(C(F)(F)F)c2)C1)C(=O)c1ccc2nc[nH]c2c1 (stereo not given) | inactive | 
CC(=O)c1ccc(S(=O)(=O)NCc2nnnn2-c2ccccc2)cc1 | inactive | 
NS(=O)(=O)c1ccc(NC(=S)NC(=O)c2cccc(Br)c2)cc1 | 13.1 µM (active) | 
COc1cc(CNCc2ccc3c(c2)OCO3)c([N+](=O)[O-])cc1OC | inactive | 
COc1ccc(C)cc1-n1nnnc1SCC(=O)c1cc(C)n(Cc2ccco2)c1C | 10.4 µM (active) | 
Cc1ccc(C(=O)NC2CCCC(C)C2C)cc1S(=O)(=O)N1CCCCC1 (stereo not given) | 14.7 µM (active) | 
O=C(Nc1ccccc1Cl)NC1(C(=O)N2CCOCC2)CCCCC1 | inactive | 
O=C(CN1C(=O)CSC1=O)N1CCCC(Nc2ccc(F)cc2)C1 (stereo not given) | 1.65 µM (active) | 
COc1ccc(N2CCN(C(=O)CNS(=O)(=O)c3ccc(C)c(C)c3)CC2)cc1 |  | -44% [at 5.75 µM] (inactive)
COc1ccc(CC2(CO)CCN(Cc3cnn(C)c3)CC2)cc1 | inactive | 
COc1cccc(CNC(=O)C(=O)NCCC2CCCCN2S(=O)(=O)c2ccc(C)cc2)c1 (stereo not given) | 10.4 µM (active) | 
CN(C)CCN(C(=O)CN1C(=O)c2ccccc2C1=O)c1nc2cc3c(cc2s1)OCCO3 | inactive | 
O=C(Cc1cccs1)N(CC1CCCO1)C1(C(=O)NC2CCCCC2)CCCCC1 (stereo not given) | inactive | 
CCOC(=O)N1CCC(NC(=O)C(NS(=O)(=O)c2ccc3c(c2)CCN3C(=O)CC)C(C)C)CC1 (stereo not given) | 16.5 µM (active) | 
